From PubChem BioAssay (NCI)
Compounds without any hit were thinned out: in the full panel of roughly 83,000, 20% have a hit.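 Single-dose data. Exposure time 48 hours. Values below 10 considered active.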 Active and inactive are the calls of the source.

Columns and labels:
Assay in all cases: NCI-60 one-dose screen, 48 h (100 = growth as untreated, 0 = no growth, -100 = all killed)
Conditions in all cases: 10 µM unless noted
DU-145 prostate = test system: DU-145 prostate
K-562 leukemia = test system: K-562 leukemia
MALME-3M melanoma = test system: MALME-3M melanoma
MDA-MB-231 breast = test system: MDA-MB-231 breast
RXF 393 renal = test system: RXF 393 renal
SF-268 CNS = test system: SF-268 CNS
SF-295 CNS = test system: SF-295 CNS
SF-539 CNS = test system: SF-539 CNS
UACC-257 melanoma = test system: UACC-257 melanoma
M14 melanoma = test system: M14 melanoma

Measured: growth

O=C(Nc1ccc(Cl)cc1)Oc1c(Cl)c(Cl)c(Cl)c(Cl)c1Cl
inactive: DU-145 prostate 97.9% | K-562 leukemia 89.9% | MALME-3M melanoma 93.7% | MDA-MB-231 breast 92.9% | RXF 393 renal 106% | SF-268 CNS 92.9% | SF-295 CNS 83.2% | SF-539 CNS 94.8% | UACC-257 melanoma 100% | M14 melanoma 96.8%

O=C(Nc1ccccc1[N+](=O)[O-])c1ccc(Cl)c(Cl)c1
inactive: DU-145 prostate 102% | K-562 leukemia 91.9% | MALME-3M melanoma 93.5% | MDA-MB-231 breast 93.2% | RXF 393 renal 88.1% | SF-268 CNS 89.8% | SF-295 CNS 93.3% | SF-539 CNS 89.4% | UACC-257 melanoma 90.8% | M14 melanoma 101%

Cc1ccc(-c2nc(/C=C3/C(=O)Nc4ccc(F)cc43)c3ccccn23)cc1
active: DU-145 prostate -23.1%
inactive: K-562 leukemia 93.7% | MALME-3M melanoma 75.8% | MDA-MB-231 breast 91% | RXF 393 renal 63.5% | SF-268 CNS 75.6% | SF-295 CNS 76% | SF-539 CNS 82.3% | UACC-257 melanoma 95.5% | M14 melanoma 98.8%

N#CC1=C(N)Oc2ccc3ccccc3c2C1c1ccc([N+](=O)[O-])cc1 (stereo not given)
inactive: DU-145 prostate 104% | K-562 leukemia 77.7% | MALME-3M melanoma 51.4% | MDA-MB-231 breast 57.8% | RXF 393 renal 94.7% | SF-268 CNS 80.5% | SF-295 CNS 84.6% | SF-539 CNS 85.7% | UACC-257 melanoma 89.3% | M14 melanoma 89.7%

O=C(C1CCCCC1)[C@@H]1[C@]2(C(=O)NC3CCCCC32)[C@@H]2CCCN2[C@@]12C(=O)NC1CCC(Cl)CC12 (stereo not given in full)
active: DU-145 prostate -98% [100 µM] | K-562 leukemia -66% [100 µM] | MALME-3M melanoma -66.4% [100 µM] | MDA-MB-231 breast -71.7% [100 µM] | RXF 393 renal -66.6% [100 µM] | SF-268 CNS -77.4% [100 µM] | SF-295 CNS -92.5% [100 µM] | SF-539 CNS -93.3% [100 µM] | UACC-257 melanoma -77.8% [100 µM] | M14 melanoma -83.2% [100 µM]

CCN(CC)Cc1cc(Nc2ccnc3cc(Cl)ccc23)ccc1O
inactive: DU-145 prostate 97.4% | K-562 leukemia 87.1% | MALME-3M melanoma 104% | MDA-MB-231 breast 72.3% | RXF 393 renal 97.4% | SF-268 CNS 77.8% | SF-295 CNS 93.4% | SF-539 CNS 85.6% | UACC-257 melanoma 112% | M14 melanoma 91.2%

CC1=CC(c2ccco2)=C2C(N)=NNC2N1 (stereo not given)
inactive: DU-145 prostate 110% | K-562 leukemia 99.6% | MALME-3M melanoma 92.5% | MDA-MB-231 breast 92.1% | RXF 393 renal 119% | SF-268 CNS 98.7% | SF-295 CNS 98.2% | SF-539 CNS 81.1% | UACC-257 melanoma 102% | M14 melanoma 104%

NS(=O)(=O)c1ccc(NC(=O)/C(=C\c2ccc(Cl)cc2Cl)NC(=O)c2ccccc2)cc1
inactive: DU-145 prostate 109% | K-562 leukemia 88.2% | MALME-3M melanoma 93.2% | MDA-MB-231 breast 105% | RXF 393 renal 96% | SF-268 CNS 94.5% | SF-295 CNS 104% | SF-539 CNS 95.7% | UACC-257 melanoma 102% | M14 melanoma 102%

O=C(CN1CCN(c2cc3c(cc2F)c(=O)c(C(=O)O)cn3C2CC2)CC1)N/N=C/c1ccco1
inactive: DU-145 prostate 106% | K-562 leukemia 95% | MALME-3M melanoma 92.2% | MDA-MB-231 breast 98.7% | RXF 393 renal 112% | SF-268 CNS 93.8% | SF-295 CNS 100% | SF-539 CNS 93.2% | UACC-257 melanoma 93.9% | M14 melanoma 96.6%

N#Cc1ccc(O)c(C2=NCC(Cc3ccccc3)O2)c1 (stereo not given)
inactive: DU-145 prostate 55.7% | K-562 leukemia 26.5% | MALME-3M melanoma 64.3% | MDA-MB-231 breast 77.6% | RXF 393 renal 62.4% | SF-268 CNS 52.2% | SF-295 CNS 31.2% | SF-539 CNS 68.7% | UACC-257 melanoma 63.6% | M14 melanoma 45.4%

O=S(=O)(Nc1cc(Sc2cccc3cccnc23)c(O)c2ccccc12)c1ccccc1
active: K-562 leukemia -16.8% | MALME-3M melanoma 0.404% | SF-268 CNS 8.28% | SF-539 CNS -9.98% | UACC-257 melanoma -9.38% | M14 melanoma -16.5%
inactive: DU-145 prostate 15% | MDA-MB-231 breast 25.1% | RXF 393 renal 28.7% | SF-295 CNS 21.7%

CC1=CCC(OC(=O)C(C)(C)CC(O)(C(C)O)C(O)C2(C)C=CC(Cc3ccc(C(C)C)cc3)(C(C)C)CC2)(C(C)C)CC1 (stereo not given)
inactive: DU-145 prostate 107% | MALME-3M melanoma 92.2% | MDA-MB-231 breast 95.9% | RXF 393 renal 97.8% | SF-268 CNS 98.5% | SF-295 CNS 97.1% | SF-539 CNS 93.3% | UACC-257 melanoma 98.7% | M14 melanoma 96.1%
active: K-562 leukemia 9.06%

Nc1ncnc2c1N=C(c1ccc3c(c1)OCO3)CC(c1cccc(Nc3ccnc4cc(C(F)(F)F)ccc34)c1)N2 (stereo not given)
inactive: DU-145 prostate 87.3% | K-562 leukemia 21% | MALME-3M melanoma 84.3% | MDA-MB-231 breast 88.4% | RXF 393 renal 80.5% | SF-268 CNS 83.6% | SF-295 CNS 87.6% | SF-539 CNS 98.9% | UACC-257 melanoma 74.9% | M14 melanoma 94.2%

COC1=C(C)C(=O)N2[C@@H]1[C@H](c1ccccc1)OC21C=CC(=O)C=C1
inactive: MDA-MB-231 breast 11.9% | SF-295 CNS 90.3%
active: DU-145 prostate 4.7% | K-562 leukemia 6.14% | MALME-3M melanoma -12.3% | RXF 393 renal -69.2% | SF-268 CNS 1.71% | SF-539 CNS -69% | UACC-257 melanoma -12.8% | M14 melanoma -43.8%

COc1cccc(/C=C/C(=O)c2cc3c(N)c(C(=O)Nc4cccc5ccccc45)sc3nc2C)c1
inactive: K-562 leukemia 10.4% | MALME-3M melanoma 33.5% | SF-268 CNS 15.3% | SF-295 CNS 15.5% | UACC-257 melanoma 61.7%
active: DU-145 prostate 7.62% | MDA-MB-231 breast -3.88% | RXF 393 renal -31.6% | SF-539 CNS -67.3% | M14 melanoma 2.46%

COC(=O)c1ccc(NC(=O)Nc2ccc(C(=O)OC)cc2)cc1
inactive: DU-145 prostate 121% | K-562 leukemia 90.6% | MALME-3M melanoma 123% | MDA-MB-231 breast 94.1% | RXF 393 renal 112% | SF-268 CNS 115% | SF-295 CNS 121% | SF-539 CNS 112% | UACC-257 melanoma 104% | M14 melanoma 103%
